# Laboratory results published in PubChem BioAssay (EPA / NIEHS).
# Inconclusive results are not listed. The source made the active and inactive calls. How the source made its calls: active means hit-call score of the fitted dose curve at least 0.9, where 1 is the maximum; inconclusive means response in the unintended direction; inactive means score below 0.9.
# How the values were obtained:
# [1] = ACEA_AR_agonist_AUC_viability: ACEA Biosciences xCELLigence Real-Time Cell Analysis on Androgen Receptor Agonism for Viability (AID 2283775);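 on AC50: viability read 80 hours after compound addition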
# Method in brief: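 Viability endpoint from xCELLigence impedance in 22Rv1 prostate cells at 80 h. Eight-point series, 100 uM maximum final.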
# [2] = ACEA_AR_antagonist_AUC_viability: ACEA Biosciences xCELLigence Real-Time Cell Analysis on Androgen Receptor Antagonism for Viability (AID 2283776);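 further: 22Rv1 human prostate cancer cells growing on impedance electrode plates; area under impedance growth curve at 80 h after dosing as viability; hits lower the growth signal relative to DMSO meaning cytotoxicity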
# Method in brief: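 22Rv1 prostate cells, continuous dosing up to 100 uM final (0.5% DMSO max), duplicate plates. Growth measured by impedance; AUC at 80 h, loss of signal vs DMSO.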
# [3] = ArunA_NOG_BranchPointsPerNeurite: ArunA Biomedical's Neurite Outgrowth (NOG) Assay for Branch Points Per Neurite (AID 2283759)
# Method in brief: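 Automated image analysis traced neurites (processes >10 um) from valid cell bodies after Hoechst and βIII-tubulin staining. hNN cells from H9 embryonic stem cells, 48 h exposure. Fitted bidirectionally against DMSO.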
# [4] = test system: zebrafish Androgen Receptor (AR), gene 100005148; experiment: ATG_zfAR_XSP1: Attagene TRANS-FACTORIAL Multi-Species (XSP1) HepG2 Assay for zebrafish Androgen Receptor (AR) (AID 2283771)
# Method in brief: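 Gain-of-signal versus DMSO was measured as reporter transcripts quantified by RT-PCR, fluorescent labelling and capillary electrophoresis after 24 h chemical exposure. The cells were HepG2 expressing a chimeric zebrafish AR-GAL4, co-stimulated with 3 nM 6-alpha-fluorotestosterone.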
# [5] = test system: zebrafish Estrogen Receptor (ESR2B), gene 317733; experiment: ATG_zfER2b_XSP1: Attagene TRANS-FACTORIAL Multi-Species (XSP1) HepG2 Assay for zebrafish Estrogen Receptor (ESR2B) (AID 2283773)
# Description: ATG_XSP1_multi-species_TRANS is a cell-based, multiplexed assay created by modifying the existing Attagene TRANS-FACTORIAL system to include a panel of nuclear receptors from some or all the following species: human (Homo sapiens), mouse (Mus musculus), frog (Xenopus laevis), zebrafish (Danio rerio), chicken (Gallus gallus), and turtle (Chrysemys picta). The ECOTOX-FACTORIAL format uses HepG2, a human liver cell line, with measurements taken at 24 hours after chemical dosing in a 24-well plate. Xsp1 included 3 nM 6-alpha-fluorotestosterone to partially stimulate the androgen receptor.ATG_zfER2b_XSP1 is one of 29 assay components measured or calculated from the ATG_XSP1_multi-species_TRANS assay. It is designed to make measurements of mRNA induction, a form of inducible reporter, as detected with fluorescence intensity signals by Reverse transcription polymerase chain reaction (RT-PCR) and Capillary electrophoresis technology.The assay endpoint ATG_zfER2b_XSP1 was analyzed in the positive analysis fitting direction relative to DMSO as the negative control and baseline of activity. […] Furthermore, this assay endpoint can be referred to as a primary readout, because this assay has produced multiple assay endpoints where this one serves a reporter gene function. […]
# [6] = test system: frog Estrogen Receptor (ESR1), gene 398734; experiment: ATG_frER1_XSP1: Attagene TRANS-FACTORIAL Multi-Species (XSP1) HepG2 Assay for frog Estrogen Receptor (ESR1) (AID 2283777)
# Method in brief: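 After transient transfection and 24 h compound treatment, total RNA from HepG2 cells was reverse-transcribed, amplified, FAM-labeled and resolved by capillary electrophoresis. Signal increases were fitted against DMSO controls.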
# [7] = test system: zebrafish Estrogen Receptor (ESR2A), gene 317734; experiment: ATG_zfER2a_XSP1: Attagene TRANS-FACTORIAL Multi-Species (XSP1) HepG2 Assay for zebrafish Estrogen Receptor (ESR2A) (AID 2283778)
# Method in brief: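 Gain-of-signal reporter transcription readout from GAL4-UAS units in transiently transfected HepG2 cells, 24 h exposure, 3 nM 6-alpha-fluorotestosterone co-present. Detection by RT-PCR with capillary electrophoresis fluorescence.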
# [8] = molecular target: Luciferin 4-monooxygenase (Photinus pyralis) (UniProt P08659); experiment: CCTE_Simmons_QuantiLum_inhib_2: CCTE's Firefly Luciferase Inhibition Assay, Simmons Lab (AID 2283767);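 on AC50: potency for inhibitors that lower luciferase luminescence relative to DMSO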
# Sequence of Luciferin 4-monooxygenase (Photinus pyralis) (P08659 whole entry, looked up): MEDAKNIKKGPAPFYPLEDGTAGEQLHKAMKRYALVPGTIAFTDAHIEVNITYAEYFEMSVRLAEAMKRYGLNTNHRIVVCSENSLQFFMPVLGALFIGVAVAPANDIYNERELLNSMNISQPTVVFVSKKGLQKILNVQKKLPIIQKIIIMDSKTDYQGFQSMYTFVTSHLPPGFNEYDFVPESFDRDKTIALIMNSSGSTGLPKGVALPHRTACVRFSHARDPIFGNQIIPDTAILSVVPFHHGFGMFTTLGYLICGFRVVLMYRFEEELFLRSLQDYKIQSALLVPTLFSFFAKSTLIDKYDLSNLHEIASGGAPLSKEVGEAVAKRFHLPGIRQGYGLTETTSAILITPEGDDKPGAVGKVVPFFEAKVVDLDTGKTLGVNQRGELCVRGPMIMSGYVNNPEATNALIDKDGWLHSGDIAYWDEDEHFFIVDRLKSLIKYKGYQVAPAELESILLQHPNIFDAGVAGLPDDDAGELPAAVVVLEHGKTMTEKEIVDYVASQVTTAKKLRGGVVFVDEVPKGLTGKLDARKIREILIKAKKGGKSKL
# Method in brief: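 Eight-point titrations of each chemical, 5 nM–87.5 uM final in 0.5% DMSO, were run in three biological replicates against recombinant luciferase for 30 min at 37C. Bioluminescence signal loss, read on reagent injection, gave the inhibition endpoint.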
# [9] = test system: frog Estrogen Receptor (ESR2), gene 100174814; experiment: ATG_frER2_XSP1: Attagene TRANS-FACTORIAL Multi-Species (XSP1) HepG2 Assay for frog Estrogen Receptor (ESR2) (AID 2283774)
# Method in brief: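 Multiplexed TRANS-format reporter assay in human hepatoma HepG2: chimeric nuclear receptor-Gal4 activity reported as mRNA induction at 24 h, detected by fluorescent RT-PCR products on capillary electrophoresis and fitted upward from DMSO baseline.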
# [10] = molecular target: zebrafish Estrogen Receptor (ESR1), esr1 (gene 259252) (UniProt P57717); experiment: ATG_zfER1_XSP1: Attagene TRANS-FACTORIAL Multi-Species (XSP1) HepG2 Assay for zebrafish Estrogen Receptor (ESR1) (AID 2283772)
# Sequence of zebrafish Estrogen Receptor (ESR1), esr1 (gene 259252) (P57717 whole entry, looked up, the tested form may be a part): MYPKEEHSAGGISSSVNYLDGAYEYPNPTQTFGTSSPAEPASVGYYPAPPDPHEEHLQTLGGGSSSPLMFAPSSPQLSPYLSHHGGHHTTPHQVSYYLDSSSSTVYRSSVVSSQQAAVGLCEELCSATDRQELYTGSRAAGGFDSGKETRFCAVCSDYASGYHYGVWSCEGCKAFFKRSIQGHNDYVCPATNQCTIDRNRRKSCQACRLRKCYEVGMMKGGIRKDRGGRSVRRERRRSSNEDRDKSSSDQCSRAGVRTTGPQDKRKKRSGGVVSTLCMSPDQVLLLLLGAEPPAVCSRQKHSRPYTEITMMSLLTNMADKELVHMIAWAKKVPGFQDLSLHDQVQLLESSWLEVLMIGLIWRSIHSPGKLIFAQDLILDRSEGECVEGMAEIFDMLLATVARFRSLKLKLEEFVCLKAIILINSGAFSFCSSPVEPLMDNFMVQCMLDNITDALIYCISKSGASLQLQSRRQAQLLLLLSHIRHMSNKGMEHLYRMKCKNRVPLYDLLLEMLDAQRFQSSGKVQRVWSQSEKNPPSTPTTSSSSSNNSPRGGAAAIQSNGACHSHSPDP
# Method in brief: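 Trans-activation readout: transfected zebrafish ER-Gal4 drives a UAS reporter in human HepG2 liver cells. After 24 h compound exposure (medium containing 3 nM 6-alpha-fluorotestosterone), induced reporter transcripts were quantified by RT-PCR with capillary electrophoresis, relative to DMSO.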
smiles,measurement,setting,value
O=c1[nH]cnc2c1ncn2[C@H]1CC[C@@H](CO)O1,outcome,[1],inactive
same,outcome,[2],inactive
O=C(O)[C@H](O)[C@@H](O)C(=O)O,outcome,[1],inactive
same,outcome,[2],inactive
CCCC(CCC)C(=O)O,AC50,[3],69.6 µM (active)
same,outcome,[1],inactive
same,AC50,[2],50 µM (active)
CC(C)C(=O)Nc1ccc([N+](=O)[O-])c(C(F)(F)F)c1,outcome,[4],inactive
same,outcome,[5],inactive
same,AC50,[1],55.2 µM (active)
same,outcome,[6],inactive
same,outcome,[7],inactive
c1ccc2ncccc2c1,outcome,[1],inactive
same,outcome,[2],inactive
OCC(CO)(CO)CO,outcome,[1],inactive
O=S(=O)(O)c1ccc(N=Nc2c(O)ccc3cc(S(=O)(=O)O)ccc23)cc1,outcome,[1],inactive
OCCNCCO,AC50,[3],15.4 µM (active)
same,outcome,[1],inactive
same,outcome,[2],inactive
CC(C)CCCCCCOC(=O)C1CCCCC1C(=O)OCCCCCCC(C)C (stereo not drawn),outcome,[1],inactive
O=C(NO)C1(NS(=O)(=O)c2ccc(Oc3ccc(F)cc3)cc2)CCOCC1,outcome,[8],inactive
same,AC50,[1],38.5 µM (active)
same,AC50,[2],50 µM (active)
c1ccc2cc3ccccc3cc2c1,outcome,[8],inactive
same,outcome,[1],inactive
same,outcome,[2],inactive
Cc1cccc(O)c1C,outcome,[8],inactive
same,outcome,[2],inactive
Cn1cc[nH]c1=S,AC50,[3],7.98 µM (active)
same,outcome,[8],inactive
same,outcome,[2],inactive
C[C@@H](Oc1ccc(CNC(=O)c2cccnc2Oc2ccc3c(c2)OCO3)c(F)c1)C(=O)O,outcome,[8],inactive
same,outcome,[2],inactive
CCCCCCCC/C=C\CCCCCCCC(=O)OC[C@@H](O)[C@H]1OC[C@H](O)[C@H]1O,outcome,[1],inactive
CCc1ccc(O)c(C(C)(C)C)c1,outcome,[8],inactive
same,AC50,[1],66.1 µM (active)
same,AC50,[2],70.5 µM (active)
C=CCc1cc(S(=O)(=O)c2ccc(O)c(CC=C)c2)ccc1O,outcome,[8],inactive
same,AC50,[5],1.68 µM (active)
same,AC50,[9],1.53 µM (active)
same,AC50,[1],24.3 µM (active)
same,AC50,[2],24.5 µM (active)
NC(=O)N(O)[C@@H]1COc2cc(OCc3ccccc3)ccc21,AC50,[8],2.1 µM (active)
same,outcome,[1],inactive
CC(=O)c1ccccc1,outcome,[1],inactive
same,outcome,[2],inactive
Cc1ccc(S(=O)(=O)NC(=O)NN2CCCCCC2)cc1,outcome,[8],inactive
same,outcome,[2],inactive
OC[C@H]1O[C@@H]2O[C@H]3[C@H](O)[C@@H](O)[C@@H](O[C@H]4[C@H](O)[C@@H](O)[C@@H](O[C@H]5[C@H](O)[C@@H](O)[C@@H](O[C@H]6[C@H](O)[C@@H](O)[C@@H](O[C@H]7[C@H](O)[C@@H](O)[C@@H](O[C@H]1[C@H](O)[C@H]2O)O[C@@H]7CO)O[C@@H]6CO)O[C@@H]5CO)O[C@@H]4CO)O[C@@H]3CO,outcome,[1],inactive
same,outcome,[2],inactive
Cn1c(=O)c2[nH]cnc2n(C)c1=O,outcome,[1],inactive
O=S1(=O)CCCO1,outcome,[8],inactive
same,outcome,[1],inactive
same,outcome,[2],inactive
NNC(=O)c1ccncc1,outcome,[8],inactive
same,outcome,[2],inactive
CCCCCCCCCCCCCCCCOS(=O)(=O)O,outcome,[8],inactive
same,AC50,[1],38.3 µM (active)
same,AC50,[2],43.8 µM (active)
O=C(O)c1cccc(C[C@@H]2COc3ccc(OCc4nc5cc(F)ccc5s4)cc3[C@@H]2O)c1,outcome,[1],inactive
same,outcome,[2],inactive
CCN(CC)C(=S)SSC(=S)N(CC)CC,outcome,[10],inactive
same,AC50,[1],25.8 µM (active)
same,AC50,[2],26 µM (active)
COS(C)(=O)=O,outcome,[8],inactive
same,outcome,[2],inactive
CCn1nc(C)c2c1C(=O)NCC(c1ccc(O)cc1)=N2,AC50,[8],15.8 µM (active)
same,AC50,[1],25.8 µM (active)
same,AC50,[2],15.1 µM (active)
c1ccc2c(c1)-c1cccc3c1c-2cc1ccccc13,AC50,[1],36.5 µM (active)
same,AC50,[2],4.1 µM (active)
CCc1cccc(CC)c1N,AC50,[1],50 µM (active)
same,AC50,[2],9.94 µM (active)
Nc1ccn([C@@H]2O[C@H](CO)[C@@H](O)[C@@H]2O)c(=O)n1,AC50,[1],1.22 µM (active)
same,AC50,[2],0.88 µM (active)
CCCc1ccccc1,outcome,[1],inactive
same,outcome,[2],inactive
CCOC(N)=O,outcome,[1],inactive
same,outcome,[2],inactive
O=C(O)CO,outcome,[1],inactive
same,outcome,[2],inactive
C=CN1CCCC1=O,outcome,[2],inactive
CC[C@H](C)C(=O)O[C@H]1C[C@H](O)C=C2C=C[C@H](C)[C@H](CC[C@@H](O)C[C@@H](O)CC(=O)O)[C@H]21,outcome,[1],inactive
same,outcome,[2],inactive
OC[C@H]1O[C@@](CO)(O[C@H]2O[C@H](CO)[C@@H](O)[C@H](O)[C@H]2O)[C@@H](O)[C@@H]1O,outcome,[2],inactive
O=C(O)c1ccc2c(c1)nc(C(=O)NC1CCN(C3CC3)CC1)n2Cc1cc(-c2ccc(Cl)s2)on1,AC50,[1],18.6 µM (active)
same,AC50,[2],15.8 µM (active)
OCCOCCOCCO,outcome,[2],inactive
COCc1nnc(-c2ccc[n+]([O-])c2)n1-c1c(Cl)c(Cl)cc2[nH]c(=O)c(=O)[nH]c12,outcome,[1],inactive
same,outcome,[2],inactive
OCc1ccccc1,outcome,[1],inactive
same,outcome,[2],inactive
CCCCCCCCCCCCCCO,AC50,[1],50 µM (active)
same,AC50,[2],50 µM (active)
COc1cc(C(C)C)c2c(c1)S(=O)(=O)N(COc1cc(=O)n3cccc(OCCN4CCCCC4)c3n1)C2=O,AC50,[1],22.3 µM (active)
same,AC50,[2],16.8 µM (active)
NC(N)=O,outcome,[1],inactive
same,outcome,[2],inactive
Cc1ncc([C@@H](CCCCCCc2ccc3c(n2)NCCC3)CC(=O)O)cn1,AC50,[1],0.00386 µM (active)
same,AC50,[2],0.00579 µM (active)
Cc1nccn1-c1ccc(Sc2cccc(C3(C(N)=O)CCOCC3)c2)cc1,AC50,[1],25.5 µM (active)
same,AC50,[2],24 µM (active)
CCOc1ccc2[nH]cc(C(=O)NCc3ccccc3)c(=O)c2n1,AC50,[1],26.1 µM (active)
same,AC50,[2],35.9 µM (active)
CNC(C)=O,outcome,[1],inactive
same,outcome,[2],inactive
c1ccc(C(O[C@@H]2CCCN(CCc3ccc4c(c3)OCO4)C2)c2ccccc2)cc1,AC50,[1],41.3 µM (active)
same,AC50,[2],58.3 µM (active)
CC(C)CC(C)O (stereo not drawn),outcome,[1],inactive
same,outcome,[2],inactive
CCCCC(CC)C(=O)OCCOCCOCCOC(=O)C(CC)CCCC (stereo not drawn),AC50,[1],50 µM (active)
same,AC50,[2],50 µM (active)
CCCCCCCCN(C)C,outcome,[1],inactive
same,outcome,[2],inactive
OC(CCl)CCl,outcome,[1],inactive
same,outcome,[2],inactive
CCCOc1ccc(S(=O)(=O)N2CCN(CC)CC2)cc1-c1nc2c(CC)n(Cc3ccccn3)nc2c(=O)[nH]1,outcome,[1],inactive
same,outcome,[2],inactive
COc1cc2c(c(OC)c1OC)-c1ccc(OC)c(=O)cc1[C@@H](NC(C)=O)CC2,AC50,[1],0.00303 µM (active)
same,AC50,[2],0.00231 µM (active)
OC(Cn1cncn1)(Cn1cncn1)c1ccc(F)cc1F,outcome,[1],inactive
same,outcome,[2],inactive
CCCCCCOC(=O)CC(CC(=O)OCCCCCC)(OC(=O)CCC)C(=O)OCCCCCC,outcome,[1],inactive
same,outcome,[2],inactive
CC(C)c1nnc2ccc(-c3ocnc3-c3cc(F)ccc3F)cn12,AC50,[1],66.8 µM (active)
same,AC50,[2],37.1 µM (active)
O=C(O)c1cccc(C(=O)O)c1,outcome,[1],inactive
same,outcome,[2],inactive
